{
  "source": "PubChem BioAssay (NCI)",
  "note": "The panel holds about 79,000 compounds, 15% with a hit somewhere; the sample as a whole holds those more often. Unmarked numbers belong to inactive results. Calls of active or inactive are those of the source. Cut-off read from the data, not from the text of the source: active = growth inhibition above about 70%; inactive = the rest.",
  "data": [
    {"assay": "NCI Yeast Anticancer Drug Screen. Data for the bub3 strain (AID 167)", "conditions": "S. cerevisiae bub3 mutant strain, at 50.0 µM (retest, dose inferred, filed as 5.0), active compounds read high", "outline": "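Whole-cell yeast assay. The mutant strain was incubated with compounds, and growth inhibition was determined by comparison with vehicle-treated cells.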", "values": [
      {"smiles": "O=Nc1c(O)ccc2ccccc12.[Fe].[Na+]", "growth inhibition": "98% (active)"},
      {"smiles": "CC(C)Cc1ncc(CC(C)C)n(O)c1=O", "growth inhibition": "99% (active)"},
      {"smiles": "COc1ccc2c(c1)CCc1c-2ccc(C)c1CCC(=O)O", "growth inhibition": "99% (active)"},
      {"smiles": "COc1ccc(/C=C(\\C#N)c2ccccc2)cc1OC", "growth inhibition": "66%"},
      {"smiles": "CCC(=O)OCC(=O)c1ccc(-c2ccccc2)cc1", "growth inhibition": "10%"},
      {"smiles": "C=C1CC(c2ccc(OCCCN3C(=O)c4ccccc4C3=O)c(OC)c2)OC1=O", "note": "(stereo not given)", "growth inhibition": "95% (active)"},
      {"smiles": "N[C@H](C(=O)O)[C@@H]1CC(Cl)=NO1", "growth inhibition": "97% (active)"},
      {"smiles": "Cc1ccc2c(c1)[n+]([O-])c(N)c(C#N)[n+]2[O-]", "growth inhibition": "97% (active)"},
      {"smiles": "Cc1cc(O)c2c(c1)C(=O)c1c(c(O)cc(O)c1-c1c(O)cc(O)c3c1C(=O)c1cc(C)cc(O)c1C3=O)C2=O", "growth inhibition": "69%"},
      {"smiles": "CC(=O)c1csc2c1C(=O)c1scc(C(C)=O)c1C2=O", "growth inhibition": "47%"},
      {"smiles": "CCC(CCCN(CC)CCc1ccccc1)OC(=O)c1cc(OC)c(OC)c(OC)c1", "note": "(stereo not given)", "growth inhibition": "18%"},
      {"smiles": "COC(CCC[N+](C)(C)C)CC[N+](C)(C)C", "note": "(stereo not given)", "growth inhibition": "70% (active)"},
      {"smiles": "CCC(=O)c1ccc2ccc3ccccc3c2c1", "growth inhibition": "87% (active)"},
      {"smiles": "CN(C)c1nc(N(C)C)oc(=[N+](C)C)n1", "growth inhibition": "15%"},
      {"smiles": "COc1ccc(Cc2ccc(N)cc2)cc1", "growth inhibition": "76% (active)"},
      {"smiles": "CN(C)CC(CN(C)C)C(=O)c1ccc(Oc2ccccc2)cc1", "growth inhibition": "99% (active)"},
      {"smiles": "C1C2OC2C2C1C1CC2C2OC12", "note": "(stereo not given)", "growth inhibition": "1%"},
      {"smiles": "Nc1ccc2c(c1)[nH]c(=O)c1cccc(Cl)c12", "growth inhibition": "90% (active)"},
      {"smiles": "COc1cccc(C2c3cc4c(cc3OC(Nc3ccccc3)C2C)OCO4)c1O", "note": "(stereo not given)", "growth inhibition": "96% (active)"},
      {"smiles": "Cc1cc(SC#N)cc(C)c1O", "growth inhibition": "63%"},
      {"smiles": "CCN(CC)CCCNc1ncc(C)c2c1c1ccc3c(O)cccc3c1n2C", "growth inhibition": "35%"},
      {"smiles": "O=C1c2ccccc2C(O)(C#Cc2ccccc2)c2cnccc21", "note": "(stereo not given)", "growth inhibition": "97% (active)"},
      {"smiles": "CC(=O)Nc1nnc(C)s1", "growth inhibition": "1%"},
      {"smiles": "CC1CN(CC(O)c2ccc(Br)cc2)CC(C)O1", "note": "(stereo not given)", "growth inhibition": "48%"},
      {"smiles": "O=C(C=P(c1ccccc1)(c1ccccc1)c1ccccc1)CC(=S)CC(=O)C=P(c1ccccc1)(c1ccccc1)c1ccccc1", "growth inhibition": "88% (active)"},
      {"smiles": "CN(C)CCC(/C=C/c1ccccc1)=N\\Nc1ccc(Cl)cc1Cl", "growth inhibition": "90% (active)"},
      {"smiles": "Oc1c(Cl)cc(Br)cc1Cl", "growth inhibition": "99% (active)"},
      {"smiles": "Cc1ccc2c(ccc(CC(=S)[S-])[n+]2C)c1", "growth inhibition": "38%"},
      {"smiles": "Cc1ccc2c(c1)C(=O)N(CC[P+](c1ccccc1)(c1ccccc1)c1ccccc1)C2=O", "growth inhibition": "90% (active)"},
      {"smiles": "Nc1ncnc2c1c(-c1ccccc1)cn2-c1ccc(Cl)cc1", "growth inhibition": "5%"},
      {"smiles": "Nc1nnc(-c2cc([N+](=O)[O-])cc([N+](=O)[O-])c2)o1", "growth inhibition": "7%"},
      {"smiles": "COc1cc2c(cc1OC)C(Cl)C(c1ccc(F)cc1)=C2Cl", "note": "(stereo not given)", "growth inhibition": "4%"},
      {"smiles": "COc1ccc(C2Oc3c(cccc3OC)C=C2[N+](=O)[O-])cc1", "note": "(stereo not given)", "growth inhibition": "96% (active)"},
      {"smiles": "O=C(O)c1cc2cc3ccccc3cc2cc1O", "growth inhibition": "22%"},
      {"smiles": "Oc1ccc2ccc3ccccc3c2c1", "growth inhibition": "98% (active)"},
      {"smiles": "COC(=O)c1ccc(OC)cc1", "growth inhibition": "2%"},
      {"smiles": "Clc1ccc2c(NCCCCCCNc3ccnc4cc(Cl)ccc34)ccnc2c1", "growth inhibition": "92% (active)"},
      {"smiles": "COc1ccc(C2C3=C(CCC(CN(C)C)C3=O)OC3=C2C(=O)C(CN(C)C)CC3)cc1", "note": "(stereo not given)", "growth inhibition": "-17%"},
      {"smiles": "CC(C)CC(NC(=O)COc1c(Cl)cc(Cl)c(Cl)c1Cl)C(=O)O", "note": "(stereo not given)", "growth inhibition": "10%"},
      {"smiles": "Cc1nc2c(=O)[nH]c3ccc(Cl)cc3c2o1", "growth inhibition": "75% (active)"}
    ]}
  ]
}
